# According to publication PMC5913336, “True equilibrium measurement of transcription factor-DNA binding affinities using automated polarization microscopy”:
# Target: Kr (Drosophila melanogaster, UniProt P07247 220-332)
# Test: FP; 20 mM Tris-acetate pH 7.0, 50 "nM" NaCl as printed (probably mM), 0.01% Tween 20, 0.1 mM DTT; conventional titration
# Conditions: tags: N-GST (pGEX-6P-1, kept); dsDNA, one strand shown
# Chain of Kr (P07247 220-332): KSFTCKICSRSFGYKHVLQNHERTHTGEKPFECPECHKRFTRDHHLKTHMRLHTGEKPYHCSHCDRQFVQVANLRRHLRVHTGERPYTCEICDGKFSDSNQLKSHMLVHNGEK
Sequence,binding signal,Kd [nM]
TTGTGGGATTA,3.61 Kd / Kd of best base at the position,–
TTGAGGGATAA,1.82 Kd / Kd of best base at the position,–
TTGAGGTATTA,13.8 Kd / Kd of best base at the position,–
TTGAGGGGTTA,1.22 Kd / Kd of best base at the position,–
TTGAGCGATTA,27.9 Kd / Kd of best base at the position,–
ATGAGGGATTA,1.06 Kd / Kd of best base at the position,–
TTGAGGGCTTA,2.19 Kd / Kd of best base at the position,–
TGGAGGGATTA,1.3 Kd / Kd of best base at the position,–
TTGAAGGATTA,1.22 Kd / Kd of best base at the position,–
TTGAGGGTTTA,9.26 Kd / Kd of best base at the position,–
TTGAGGGATCA,4.06 Kd / Kd of best base at the position,–
GTGAGGGATTA,1.3 Kd / Kd of best base at the position,–
TCGAGGGATTA,1.5 Kd / Kd of best base at the position,–
TTGGGGGATTA,16.7 Kd / Kd of best base at the position,–
TTGAGGGATTC,2.58 Kd / Kd of best base at the position,–
TTGACGGATTA,2.29 Kd / Kd of best base at the position,–
TTCAGGGATTA,4.61 Kd / Kd of best base at the position,–

Sequence,binding signal,Kd [nM]
TTGAGGGATTG,1.33 Kd / Kd of best base at the position,–
TTGAGGGAATA,4.25 Kd / Kd of best base at the position,–
TTGAGGGATGA,1.78 Kd / Kd of best base at the position,–
TTGAGGGATTA,–,~0.2
TTGAGAGATTA,15.7 Kd / Kd of best base at the position,–
TTTAGGGATTA,4.08 Kd / Kd of best base at the position,–
TTGATGGATTA,4.9 Kd / Kd of best base at the position,–
TTGAGGGACTA,3.27 Kd / Kd of best base at the position,–
TTAAGGGATTA,1.14 Kd / Kd of best base at the position,–
TAGAGGGATTA,1.67 Kd / Kd of best base at the position,–
TTGAGGGAGTA,2.01 Kd / Kd of best base at the position,–
TTGAGGCATTA,267 Kd / Kd of best base at the position,–
CTGAGGGATTA,1.7 Kd / Kd of best base at the position,–
TTGCGGGATTA,12.2 Kd / Kd of best base at the position,–
TTGAGGAATTA,2.59 Kd / Kd of best base at the position,–
TTGAGGGATTT,1.61 Kd / Kd of best base at the position,–
TTGAGTGATTA,37.9 Kd / Kd of best base at the position,–

# Target: T1, Cad (Drosophila melanogaster, UniProt P09085 273-344)
# T1 sequence: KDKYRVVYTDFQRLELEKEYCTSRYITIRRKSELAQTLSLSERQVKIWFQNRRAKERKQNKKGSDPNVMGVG
# Test: as above
# Conditions: tags: N-GST (pGEX-6P-1, kept); dsDNA, one strand shown
Sequence,binding signal,Kd [nM]
CAGTTTTTATA,1.11 Kd / Kd of best base at the position,–
TACTTTTTATA,1.3 Kd / Kd of best base at the position,–
CACTTTTTATA,–,~0.05
CACGTTTTATA,5.5 Kd / Kd of best base at the position,–
